Screening data as filed in PubChem.
D2 PAM-1 – Beta-Arrestin HTS for Positive Allosteric Modulators of the Human D2 Dopamine Receptor: Potentiators; D(2) dopamine receptor (Homo sapiens), P14416; DiscoveRx D2 beta-arrestin cells, luminescence, 90 min; 100% = 57 uM dopamine signal; potentiation, % (concentration not given with the values); hit rate 0.23% among 360,000; in the data active means potentiation above about 50%; inconclusive means mostly about 30% to 49%
Target sequence (P14416 whole entry, looked up): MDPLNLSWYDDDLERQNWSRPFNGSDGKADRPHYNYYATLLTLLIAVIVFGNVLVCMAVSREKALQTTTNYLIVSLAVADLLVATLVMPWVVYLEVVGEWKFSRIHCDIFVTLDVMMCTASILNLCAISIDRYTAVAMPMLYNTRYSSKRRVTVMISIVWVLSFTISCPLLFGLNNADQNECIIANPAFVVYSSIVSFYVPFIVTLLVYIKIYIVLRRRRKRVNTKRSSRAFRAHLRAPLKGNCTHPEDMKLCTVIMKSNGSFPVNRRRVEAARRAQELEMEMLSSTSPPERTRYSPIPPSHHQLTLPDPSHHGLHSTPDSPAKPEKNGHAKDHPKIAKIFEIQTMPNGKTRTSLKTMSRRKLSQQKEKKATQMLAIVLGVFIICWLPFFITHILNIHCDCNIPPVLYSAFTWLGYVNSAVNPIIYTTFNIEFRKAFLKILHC
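PathHunter D2 cells, attached overnight at 37 deg C, received compound in DMSO plus dopamine at EC20 (50 nM final) for 90 min at 37 deg C. Beta-arrestin recruitment was read as luminescence after 1 h with detection reagent at ambient temperature.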
D2 antag – HTS Assay for Allosteric Antagonists of the Human D2 Dopamine Receptor: Primary Screen for Antagonists; HEK293 TREx D2 cells, calcium flux, dopamine EC80; inhibition, % at 10 µM; hit rate 2% among 340,000; in the data active means inhibition above about 30%; inactive means below that, where a call was filed
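Tetracycline-induced HEK293 TREx cells expressing D2 receptor forced-coupled to calcium signalling, loaded with no-wash calcium dye. Compounds added and calcium flux read 180 s, then dopamine added at EC80 and read a further 180 s.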
D2 PAM-2 – HTS Assay for Positive Allosteric Modulators of the Human D2 Dopamine Receptor: Primary Screen for Potentiators; HEK293 T-REx D2, calcium flux, EC20 dopamine potentiation; potentiation, % at 10 µM; D(2) dopamine receptor (Homo sapiens), P14416; hit rate 0.34% among 340,000;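 active means potentiation over 3 SD above the plate norm, cut at about 30% in these data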
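Tetracycline-induced HEK293 T-REx cells force-coupled to calcium signalling expressed D2; compounds were pin-added after a 10 s baseline, read kinetically 180 s, then an EC20 dopamine challenge followed with a further 180 s calcium read.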
D2 ag-1 – Beta-Arrestin HTS for Positive Allosteric Modulators of the Human D2 Dopamine Receptor: Agonists; AID 624465, 2012; hit rate 0.084% among 360,000; DiscoveRx PathHunter D2 beta-arrestin, luminescence, 90 min; 100% = 57 uM dopamine signal; activation, % (no concentration beside the values); D(2) dopamine receptor (Homo sapiens), P14416; in the data active means activation above about 40%; inconclusive means between about 15% and that limit
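DiscoveRx PathHunter D2 beta-arrestin cells (2,100/well) attached overnight, then compound-stimulated 90 min at 37 C in HBSS/10 mM HEPES/0.1% Tween-20 buffer; beta-galactosidase complementation read by luminescence after 1 h at ambient temperature. Dopamine 57 uM final (EC100) as control.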
D2 ag-2 – HTS Assay for Allosteric Agonists of the Human D2 Dopamine Receptor: Primary Screen for Agonists; HEK293 T-REx D2 cells, calcium flux agonist mode; activation, % at 2 µM; hit rate 0.53% among 340,000;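 active means activation over 3 SD above normal in the single-dose calcium agonist read, cut at about 30% in these data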
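Agonism scored from kinetic calcium signal (1 read/sec, 180 s) following compound pin transfer, after a 10 s baseline. Cells: HEK293 Trex line expressing inducible D2 receptor coupled to calcium, dye-loaded after overnight culture at 30 C.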
Hits are given with their value; i = inactive; ? = inconclusive; nt = not tested or not shown. Most compounds without a hit are left out; they make up all but 2.4% or so of the library.

SMILES	D2 PAM-1	D2 antag	D2 PAM-2	D2 ag-1	D2 ag-2
COc1cc(/C=C/CN2CCC(Oc3ccc(C(=O)N4CCCC4)cc3)CC2)ccc1O	i	i	i	i	i
Cc1ccc(N2CCN(CC3CC=CCC3)CC2)cc1 (stereo not given)	i	36	i	i	i
CCOc1ccc(NC(=S)NC(=O)Cc2ccccc2)cc1	i	i	i	i	i
Cc1cccc(C(c2sc3nc(-c4ccco4)nn3c2O)N2CCN(c3ccccc3)CC2)c1 (stereo not given)	nt	nt	i	nt	i
CCOCCCn1c(=N)c(C(=O)NC2CCCCC2)cc2c(=O)n3ccccc3nc21	nt	nt	i	nt	i
Cc1cc(NC(=O)COc2coc(CN3CCN(c4ccc(F)cc4)CC3)cc2=O)no1	i	i	i	i	i
C/C(=N\NC(=O)c1ccc(C)cc1C)c1ccc2c(c1)Nc1ccccc1S2	77.9	i	i	?	i
CNC(=O)CSc1nnc(COc2ccc([N+](=O)[O-])cc2)n1C	i	76	nt	i	i
COc1ccc(OC)c(CCNC(=O)CCc2cn(Cc3cc(C)ccc3C)c3ccccc23)c1	nt	nt	i	nt	i
Nn1c(SC/C=C/c2ccccc2)nnc1-c1ccncc1	i	38	i	i	i
O=C(Cn1cc(SCc2ccccc2F)c2ccccc21)N1CCCCC1	nt	nt	i	nt	i
COc1ccc(-n2c(C)nc3cc(C(=O)NC4CCCCCC4)ccc32)cc1	nt	nt	i	nt	i
c1ccc(CN2CCN(c3ncccn3)CC2)nc1	nt	37	i	nt	48
CC(=O)Oc1ccc2c(c1)Oc1cc(OC(C)=O)ccc1C21OC(=O)c2ccccc21	?	84	i	i	165
Cc1ccc(C(=S)N2CCN(Cc3ccccc3)CC2)s1	i	50.0	i	i	i
CC(C)n1nnnc1SCC(=O)N1N=C(c2cccs2)CC1c1cccs1 (stereo not given)	i	39	i	i	i
CCOC(=O)C1CCN(C2CCN(Cc3nc(-c4ccccc4)no3)CC2)CC1	i	i	i	i	i
O=C(COc1ccc(Br)cc1)NNC(=O)Cc1ccc(S(=O)(=O)N2CCOCC2)s1	i	nt	nt	i	nt
Cc1onc(-c2c(Cl)cccc2Cl)c1CO/N=C(\C#N)c1c(Cl)cccc1Cl	i	30	i	i	i
Cc1cc(C)n2nc(-c3cccnc3)nc2n1	i	i	i	i	i
CCc1ccc(NCc2cc3cc4c(cc3n(CC(=O)Nc3ccc(C)cc3)c2=O)OCO4)cc1	nt	nt	i	nt	i
O=C(O)c1cccc(CN2C(=O)S/C(=C/c3cccc([N+](=O)[O-])c3)C2=O)c1	i	33.6	i	i	i
Cc1cc(C)nc(/N=C(\N)Nc2ccc(-c3ccccc3)cc2)n1	i	i	i	i	i
N#Cc1ccc(COc2cccc3cccnc23)cc1	i	i	31	i	i
O=C(CCN1CCN(c2ccccc2)CC1)c1ccc(Cl)cc1	i	i	i	i	33
SMILES	D2 PAM-1	D2 antag	D2 PAM-2	D2 ag-1	D2 ag-2
CCOc1cc2[nH]c(=S)n(Cc3ccc(C(=O)NCCN(CC)CC)cc3)c(=O)c2cc1OCC	i	50	i	i	i
O=C(NC(=S)N1CCOCC1)C12CCC3CC(CC(C3)C1)C2	i	i	31.1	i	i
CCCCCCC(C)NC(=S)Nc1cc(S(=O)(=O)N(C)C)ccc1C (stereo not given)	i	92	i	i	i
COc1ccccc1NS(=O)(=O)c1ccc(C)c(C(=O)NC2CCN(Cc3ccccc3)CC2)c1	i	77	i	i	i
C#Cc1ccc(CN2CCN(CCCc3ccccc3)C(CCO)C2)cc1 (stereo not given)	i	75	i	i	i
COCc1oc2ccc(NS(=O)(=O)c3ccc(C)cc3)cc2c1C(=O)OC	nt	nt	i	nt	i
Cc1ccc(-n2ncc3c(NC4CCCCC4)ncnc32)cc1Cl	nt	nt	i	nt	i
Cn1cnnc1SCC(=O)Nc1nc(-c2ccccc2)cs1	i	56	i	i	i
CN(c1ccc(OCC(=O)Nc2ccccc2C(=O)O)cc1)S(=O)(=O)c1ccc(Cl)cc1	62.2	nt	nt	i	nt
Cc1ccccc1N(CC(=O)O)S(C)(=O)=O	i	i	31	i	i
O=C(O)CCCC(=O)Nc1cccc([N+](=O)[O-])c1	i	i	38	i	i
CC(=O)N1c2nc(C(C)C)nn2C2(CCCCC2)[C@@H]2CCCC[C@@H]21	nt	nt	i	nt	i
COc1ccc(NC(=O)C(NS(=O)(=O)c2cccc3nsnc23)c2ccccc2)cc1 (stereo not given)	nt	nt	i	nt	i
COc1ccc(OC)c(NC(=O)c2cc(-c3ccc(Cl)s3)nc3ccccc23)c1	nt	nt	i	nt	i
COc1cc(O)cc2cc3c(c(O)c12)C(=O)CC(C)(O)O3 (stereo not given)	i	37	i	i	i
N/C(=N\N=C/c1ccc(Br)cc1)N/N=C\c1ccc(Br)cc1	i	i	i	i	i
COCCCNC(=S)NC1CC2CCCC(C1)N2Cc1ccco1 (stereo not given)	i	i	i	i	i
Cc1cccc(NC(=S)NNC(=O)CCn2cc(C)cn2)c1	i	i	45	i	i
CN(C)Cc1c(O)ccc2occ(C(=O)c3ccccc3)c12	i	i	54	i	i
CC(C)CCCN1CCN=C1Nc1ccccc1	i	39	i	i	i
Cc1n[nH]c(C)c1CCC(=O)N/N=C/c1cccc([N+](=O)[O-])c1	i	45.5	i	i	i
O=C(COC(=O)C1CCN(c2ccc(C(F)(F)F)cn2)CC1)NCc1cccc(Cl)c1	i	33.6	i	i	i
O=C(O)c1ccccc1-c1ccccc1C(=O)NNc1ccccc1	i	i	i	i	37
COc1ccc(C(=O)NNC(=O)C(=O)Nc2ccc(C)cc2)cc1	i	i	nt	i	i
CC(=O)Nc1cccc(-c2ccnc3c2CC(C)(C(=O)Nc2cccc(Oc4ccccc4)c2)O3)c1 (stereo not given)	i	nt	nt	i	nt
O=C1CCCC/C1=C\Nc1ccc(O)cc1	i	i	i	i	i
Cc1cccc(CN2CCN(C(c3ccccc3)c3ccc(Cl)cc3)CC2)c1 (stereo not given)	i	31	i	i	i
CCc1cccc(C)c1NC(=O)C(CC)Sc1nncn2c1cc1occc12 (stereo not given)	nt	nt	i	nt	i
